# Laboratory results taken from publication PMC4336329 (PLoS ONE, 2015).
# Screen size: about 310,000 compounds; about 14,000 (4.5%) showed an effect of 50% or more. The effect is printed as a negative number. Only a selection was taken, and strong results are over-represented in it overall.
# Molecular target: human ether-à-go-go-related gene (hERG) potassium channel (human, UniProt Q12809)
# Experiment: primary screen, population patch clamp on CHO cells stably expressing hERG; higher = less effect of the substance
# 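Also: peak tail current of the secondary pulse compared with the same well before compound.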
# Sequence of human ether-à-go-go-related gene (hERG) potassium channel (Q12809 whole entry, looked up): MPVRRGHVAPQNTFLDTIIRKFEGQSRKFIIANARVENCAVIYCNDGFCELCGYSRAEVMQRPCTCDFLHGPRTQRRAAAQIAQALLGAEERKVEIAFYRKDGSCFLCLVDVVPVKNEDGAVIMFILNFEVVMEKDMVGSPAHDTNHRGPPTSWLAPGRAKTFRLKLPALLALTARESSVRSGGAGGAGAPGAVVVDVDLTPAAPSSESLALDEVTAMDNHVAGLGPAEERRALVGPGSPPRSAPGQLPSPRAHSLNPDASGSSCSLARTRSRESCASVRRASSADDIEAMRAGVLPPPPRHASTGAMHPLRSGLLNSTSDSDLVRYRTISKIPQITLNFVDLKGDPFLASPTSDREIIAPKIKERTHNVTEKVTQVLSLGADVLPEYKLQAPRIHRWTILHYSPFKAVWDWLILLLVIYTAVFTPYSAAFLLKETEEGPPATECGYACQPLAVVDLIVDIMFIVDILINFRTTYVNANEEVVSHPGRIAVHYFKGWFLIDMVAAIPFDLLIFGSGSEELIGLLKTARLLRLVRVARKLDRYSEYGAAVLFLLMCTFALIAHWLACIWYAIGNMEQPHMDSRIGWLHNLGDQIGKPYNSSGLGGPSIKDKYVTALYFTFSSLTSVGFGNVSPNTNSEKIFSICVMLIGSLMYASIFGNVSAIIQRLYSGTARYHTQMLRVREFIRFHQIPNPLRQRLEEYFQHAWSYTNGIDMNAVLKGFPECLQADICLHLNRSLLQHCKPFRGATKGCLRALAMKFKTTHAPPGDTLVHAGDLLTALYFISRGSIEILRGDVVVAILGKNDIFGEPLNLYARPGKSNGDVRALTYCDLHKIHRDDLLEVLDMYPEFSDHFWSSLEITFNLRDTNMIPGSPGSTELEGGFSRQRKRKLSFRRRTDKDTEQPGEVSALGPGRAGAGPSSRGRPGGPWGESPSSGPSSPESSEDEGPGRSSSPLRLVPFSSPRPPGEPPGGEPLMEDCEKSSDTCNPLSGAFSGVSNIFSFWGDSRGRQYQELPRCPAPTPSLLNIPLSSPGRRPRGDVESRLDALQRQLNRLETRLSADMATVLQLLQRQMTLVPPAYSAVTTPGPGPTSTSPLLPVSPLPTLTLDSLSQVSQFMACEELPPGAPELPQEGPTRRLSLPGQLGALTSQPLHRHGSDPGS
row,SMILES,"hERG current change (%, negative = inhibition) at 10uM"
1,CCOC(=O)COn1c(=O)c(-c2ccc(OC)cc2)[n+]([O-])c2ccccc21,-1.13%
2,CC1CN(C(=O)c2ccc(NS(=O)(=O)c3ccc(F)cc3)cc2)CC(C)O1 (stereo not shown),3.67%
3,COc1cc2nc(SCC(=O)NCc3ccco3)n(Cc3ccc(Cl)cc3)c(=O)c2cc1OC,-3.17%
4,Cc1ccc(CSc2nnc(-c3ccncc3)n2C)cc1,4.36%
5,CCC(O)CNc1nc(SC)nc2sc3c(c12)CCN(C)C3 (stereo not shown),0.847%
6,Cc1ccccc1-c1cc2nc(C)c(Cl)c(=O)n2[nH]1,-8.26%
7,CC(=O)Nc1ccc(NC(=O)C2CCCN(C(=O)c3ccc(Cl)cc3)C2)cc1 (stereo not shown),6.47%
8,c1ccc(-c2nc3nc4ccccc4nc3n2Cc2ccco2)cc1,-61.2%
9,Cc1ccc(-c2noc(CN(C(=O)CCCCCN3C(=O)c4ccccc4C3=O)C(C)C)n2)cc1,-15.3%
10,CN1CCN(/N=C/c2c(O)n(Cc3ccc(F)cc3)c(=O)[nH]c2=O)CC1,0.78%
11,O=C(CN1CCN(C(=O)c2ccco2)CC1)Nc1cccc([N+](=O)[O-])c1,-49.1%
12,COc1cc2c(cc1OC)CN(Cc1cc(OC)c(O)c(OC)c1)CC2,-14%
13,CC(=O)Nc1ccc(NC(=O)Cn2c(CC(=O)N3CCCC3)nc3ccccc32)cc1,9%
14,COc1ccc(CNS(=O)(=O)c2cc(Br)cc3c2N(C(C)=O)C(C)C3)cc1 (stereo not shown),-40.9%
15,COc1cc(OC)cc(-c2oc(=O)c3cc(OC)c(OC)cc3c2/C=C/c2ccc(F)cc2)c1,4.91%
16,O=C(c1cc2ccccc2oc1=O)N(Cc1ccco1)CC1CCCO1 (stereo not shown),6.96%
17,CCOC(=O)c1cccc(-[n+]2c(-c3ccccc3)cc(-c3ccccc3)cc2-c2ccccc2)c1.[O-][Cl+3]([O-])([O-])[O-],-73.5%
18,Cc1ccc(NC(=O)CSc2nnc(-c3cccnc3)o2)c(C)c1,3.3%
19,COc1ccc(C[C@H]2CN3C(=NC[C@@H]3Cc3ccc(O)cc3)N2C[C@H](C)NC(=O)c2ccc(C)c(Br)c2)cc1,-77.9%
20,CC1SC(c2ccccc2)N(CC(O)c2ccc([N+](=O)[O-])cc2)C1=O (stereo not shown),-80.6%
21,CCCCN(CC(=O)NCc1ccc(F)cc1)C(=O)c1ccco1,8.72%
22,Brc1ccc(CN2CCN(Cc3c[nH]c4ccccc34)CC2)cc1.O=C(O)C(=O)O,-63.8%

row,SMILES,"hERG current change (%, negative = inhibition) at 10uM"
1,Cc1nn(Cc2ccc([N+](=O)[O-])cc2)c(=O)n1N(C)c1ncc(C(F)(F)F)cc1Cl,-3.46%
2,Cc1ccc(CN(C(=O)c2cccs2)C2CCS(=O)(=O)C2)cc1 (stereo not shown),-46.5%
3,Cl.NCCC(=O)N1c2ccccc2Sc2ccc(Cl)cc21,-10.8%
4,O=C(NCCc1nc2ccccc2[nH]1)c1ccco1,2.94%
5,O=C(c1ccco1)N1CCN(C(=O)c2ccc(CS(=O)c3ccc(F)cc3)o2)CC1 (stereo not shown),11.8%
6,CC(NC(=O)c1ccc(C#N)cc1)C1CC2CCC1C2 (stereo not shown),-58.8%
7,O=C(Nc1ccc(Cl)cc1)NC1CCCC1Cc1ccco1 (stereo not shown),-15.3%
8,COc1ccc(C(C(=O)NC2CCCCC2)N(C(=O)c2ccccn2)c2cccnc2)cc1 (stereo not shown),22.4%
9,COc1cc(C)c(CN2CCC(n3nccc3NC(=O)C3CCOC3)CC2)cc1C (stereo not shown),-18.2%
10,O=[N+]([O-])c1ccc(N2CCN(S(=O)(=O)c3cnc[nH]3)CC2)cc1,-59.8%
11,Cc1cccc(NC(=O)NNS(=O)(=O)c2ccc(F)cc2)c1,-1.81%
12,CSc1ncc(CN2CCN(C(C)C)C(CCO)C2)cn1 (stereo not shown),-2.82%
13,Cc1ccc2nc3c(cc(C(=O)NCC4CCCO4)c(=N)n3CCCOC(C)C)c(=O)n2c1 (stereo not shown),-71.8%
14,COC(=O)c1[nH]c2cc(OC)ccc2c1NC(=O)CCN1CCCC(C)(C)C1,-39.4%
15,CC1CCCN(S(=O)(=O)c2csc(C(N)=O)c2)C1 (stereo not shown),15.2%
16,CCN(CC)S(=O)(=O)c1cc(C)c(C)cc1OCC(=O)NC1CCCC1,-23.1%
17,O=C(NCCCN1CCCC1=O)c1ccc(OCc2ccccc2)cc1,-12.9%
18,O=C(O)CCc1ccc(S(=O)(=O)N2CCOCC2)cc1,9.65%
19,CCCc1c(C(=O)N/N=C/c2ccccc2OCc2ccc(F)cc2)nnn1-c1nonc1N,18.6%
20,CC(C)C(CCNC1CCN(C)CC1)c1ccc(Cl)cc1 (stereo not shown),11.3%
21,CC(=O)N1CCN(c2ncnc3sc(-c4ccccc4)cc23)CC1,-44.4%
